About 79,000 compounds went through this panel and 15% of them were active in at least one assay; those are over-represented in the sample as a whole. Values without a mark were called inactive. Active and inactive are the calls of the source. Cut-off read from the data, not from the text of the source: active = growth inhibition above about 70%; inactive = the rest.
Assay: NCI Yeast Anticancer Drug Screen. Data for the CLN2oe strain (AID 163);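 note: 0% = growth of vehicle-only control cultures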
Conditions: S. cerevisiae CLN2oe strain, at 11.0 µM, stronger effect = higher value
Outline: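 Read-out: yeast growth inhibition, expressed relative to vehicle-only controls. The strain bears an engineered cell-cycle alteration.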

Row | SMILES | growth inhibition
1 | CC1(C)[C@@H]2CC[C@]1(C)[C@H](OC(=O)CSC#N)C2 | 1%
2 | S=C(N/N=C(/c1ccccc1)c1ccccn1)N1CCCCCC1 | 4%
3 | Cc1ccc2[nH]c3c(C)c4cc[n+](C)cc4c(C)c3c2c1 | 36%
4 | CNC(=O)OCc1c(COC(=O)NC)c(-c2ccc(-c3ccccc3)cc2)n(C)c1C | -20%
5 | COc1ccccc1/C=C1\Sc2scc(-c3cccc([N+](=O)[O-])c3)[n+]2C1=O | 99% (active)
6 | O=[N+]([O-])c1ccc2c(c1)C(N1CCN(CCO)CC1)Cc1ccc(F)cc1S2 (stereo not drawn) | 0%
7 | Cc1ccc(CCC2=CCCc3c2ccc2ccccc32)cc1 | -9%
8 | O=[N+]([O-])c1cccc2nccc(NCCCO)c12 | 4%
9 | Cc1ccc(-n2cc(-c3ccc(Cl)cc3)c(C#N)c2N)cc1 | -12%
10 | Cc1ccc(S/N=C\c2ccccc2O)cc1 | 2%
11 | O=C(O)C1OC1(c1cccc(Cl)c1)c1ccccc1Cl (stereo not drawn) | 13%
12 | NC(=S)N/N=C\c1nccc2ccccc12 | 35%
13 | Clc1cccc(C(Nc2nncs2)Nc2nncs2)c1Cl | -1%
14 | O=C(OCC=C1CCCC1)c1cc([N+](=O)[O-])cc([N+](=O)[O-])c1 | 9%
15 | O=C(Nc1ccccc1)C(=O)C(C(=O)c1ccccc1)C(c1ccccc1)c1ccccc1 (stereo not drawn) | 6%
16 | N#CN1C2CCC1CC(=O)C2 | -28%
17 | COc1ccccc1C(=O)OCC1CCCN2CCCCC12 (stereo not drawn) | -12%
18 | CCNc1nnc(CSc2nc(-c3ccccc3)c(-c3ccccc3)[nH]2)s1 | 5%
19 | O=C1c2ccccc2-c2n[nH]c3cccc1c23 | -26%

Same assay, conditions: S. cerevisiae CLN2oe strain, at 33.0 µM, stronger effect = higher value

Row | SMILES | growth inhibition
20 | CCC/C(Cl)=N\OC(=O)Nc1cccc(C(F)(F)F)c1 | 6%
21 | [O-][n+]1c2ccc(O)cc2nc2ccc(Cl)cc21 | 34%
22 | Clc1ccccc1C1OC1c1ccccc1Cl (stereo not drawn) | -1%
23 | c1ccc2c(c1)c1ncccc1c1nccnc21 | -8%
24 | CC(=O)Nc1ccc2c(c1)C(=Nc1ccc(C(=O)O)cc1)c1ccccc1-2 | 14%
25 | COc1ccc(OC)c2cc3ccccc3cc12 | 19%
26 | COc1cc(C2c3cc4c(cc3OC(NNc3ccccc3)C2C)OCO4)cc(OC)c1OC (stereo not drawn) | 89% (active)
27 | O=C1c2cc([N+](=O)[O-])ccc2-c2cccc(F)c21 | 15%
28 | CCCCCCCCCCCC(=O)N(C)C | 0%
29 | CCCCCCCCCCCC1=C(O)C(=O)C=C(O)C1=O | 93% (active)
30 | Cc1ccc(CSC(N)=Nc2ccccc2)cc1C | 7%
31 | CCCCCCCCCCC1CCC(=O)O1 (stereo not drawn) | 5%
32 | O=[N+]([O-])c1cc(CCl)ccc1CCl | 94% (active)
33 | Nc1ccc2c(c1)C(=O)c1cccc(N)c1C2=O | 37%
34 | CCCCCCCCCCNC(=O)OCC | 12%
35 | CC1=C(C)Cc2c(O)ccc(O)c2C1 | -11%
36 | COc1ccc2c(c1)C(=O)c1ccccc1C2 | 9%
37 | CCC(=O)OCCn1c2nc(=O)[nH]c(=O)c-2nc2cc(C)c(C)cc21 | -5%
38 | O=C(OCCN1CCCCCC1)C(c1ccsc1)C1CCCCC1 (stereo not drawn) | 57%
39 | Oc1c(Br)cc(Br)cc1C1CCCCC1 | 98% (active)

Row | SMILES | growth inhibition
40 | CC1(C)[C@@H]2CC[C@]1(C)[C@H](OC(=O)CSC#N)C2 | 47%
41 | S=C(N/N=C(/c1ccccc1)c1ccccn1)N1CCCCCC1 | -4%
42 | Cc1ccc2[nH]c3c(C)c4cc[n+](C)cc4c(C)c3c2c1 | 63%
43 | CNC(=O)OCc1c(COC(=O)NC)c(-c2ccc(-c3ccccc3)cc2)n(C)c1C | -5%
44 | COc1ccccc1/C=C1\Sc2scc(-c3cccc([N+](=O)[O-])c3)[n+]2C1=O | 97% (active)
45 | O=[N+]([O-])c1ccc2c(c1)C(N1CCN(CCO)CC1)Cc1ccc(F)cc1S2 (stereo not drawn) | 1%
46 | Cc1ccc(CCC2=CCCc3c2ccc2ccccc32)cc1 | -5%
47 | O=[N+]([O-])c1cccc2nccc(NCCCO)c12 | 2%
48 | Cc1ccc(-n2cc(-c3ccc(Cl)cc3)c(C#N)c2N)cc1 | -7%
49 | Cc1ccc(S/N=C\c2ccccc2O)cc1 | 2%
50 | O=C(O)C1OC1(c1cccc(Cl)c1)c1ccccc1Cl (stereo not drawn) | 39%
51 | NC(=S)N/N=C\c1nccc2ccccc12 | 96% (active)
52 | Clc1cccc(C(Nc2nncs2)Nc2nncs2)c1Cl | 9%
53 | O=C(OCC=C1CCCC1)c1cc([N+](=O)[O-])cc([N+](=O)[O-])c1 | 60%
54 | O=C(Nc1ccccc1)C(=O)C(C(=O)c1ccccc1)C(c1ccccc1)c1ccccc1 (stereo not drawn) | 24%
55 | N#CN1C2CCC1CC(=O)C2 | -27%
56 | COc1ccccc1C(=O)OCC1CCCN2CCCCC12 (stereo not drawn) | 63%
57 | CCNc1nnc(CSc2nc(-c3ccccc3)c(-c3ccccc3)[nH]2)s1 | 85% (active)
58 | O=C1c2ccccc2-c2n[nH]c3cccc1c23 | -6%
